Consider 27 molecules from the supplement of paper PMC6992640.

SMILES strings stand for the structures.

The subject of the assay is HCI01 (cells of a triple-negative basal-like breast cancer xenograft). As to the kind of experiment: cell viability of combination (% of vehicle); higher = less cytotoxic. The conditions noted are these: 1 µM; 72 h; partner dose: 10 nM. On the procedure:
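PDX cells were treated for 72 h with each drug at 1 µM plus carfilzomib (10 nM; 100 nM for WHIM2). Luciferase viability is expressed as percent of vehicle.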
As to `Nc1ccn(C2OC(CO)C(O)C2O)c(=O)n1` (configuration not stated) [Cytarabine] + CC(C)C[C@H](NC(=O)[C@H](CCc1ccccc1)NC(=O)CN1CCOCC1)C(=O)N[C@@H](Cc1ccccc1)C(=O)N[C@@H](CC(C)C)C(=O)[C@@]1(C)CO1 [Carfilzomib], the “cell viability of combination” value is 57.8. As for `CCC(NC(=O)C(C)NC)C(=O)N1CC(O)CC1Cc1c(-c2[nH]c3cc(F)ccc3c2CC2CC(O)CN2C(=O)C(CC)NC(=O)C(C)NC)[nH]c2cc(F)ccc12` (configuration not stated) + CC(C)C[C@H](NC(=O)[C@H](CCc1ccccc1)NC(=O)CN1CCOCC1)C(=O)N[C@@H](Cc1ccccc1)C(=O)N[C@@H](CC(C)C)C(=O)[C@@]1(C)CO1 [Carfilzomib], the figure is 61.9. As for `O=C(O)c1cc(O)c(O)c(O)c1` [Gallic acid] + CC(C)C[C@H](NC(=O)[C@H](CCc1ccccc1)NC(=O)CN1CCOCC1)C(=O)N[C@@H](Cc1ccccc1)C(=O)N[C@@H](CC(C)C)C(=O)[C@@]1(C)CO1 [Carfilzomib], the “cell viability of combination” value worked out at 74.5.

With `C=CC(=O)N1CCC(Oc2cc3c(Nc4ccc(Cl)c(Cl)c4F)ncnc3cc2OC)CC1` [Poziotinib] + CC(C)C[C@H](NC(=O)[C@H](CCc1ccccc1)NC(=O)CN1CCOCC1)C(=O)N[C@@H](Cc1ccccc1)C(=O)N[C@@H](CC(C)C)C(=O)[C@@]1(C)CO1 [Carfilzomib], the “cell viability of combination” value was 52.8.

On to `Cc1ccc(-n2[nH]c(C)c(NN=C3C=CC=C(c4cccc(C(=O)O)c4)C3=O)c2=O)cc1C` [Eltrombopag] + CC(C)C[C@H](NC(=O)[C@H](CCc1ccccc1)NC(=O)CN1CCOCC1)C(=O)N[C@@H](Cc1ccccc1)C(=O)N[C@@H](CC(C)C)C(=O)[C@@]1(C)CO1 [Carfilzomib], for which the “cell viability of combination” value came out at 74.8. `COc1ccc(C[C@H](N)C(=O)N[C@@H]2[C@H](O)[C@H](n3cnc4c(N(C)C)ncnc43)O[C@@H]2CO)cc1.Cl.Cl` [Puromycin dihydrochloride] + CC(C)C[C@H](NC(=O)[C@H](CCc1ccccc1)NC(=O)CN1CCOCC1)C(=O)N[C@@H](Cc1ccccc1)C(=O)N[C@@H](CC(C)C)C(=O)[C@@]1(C)CO1 [Carfilzomib]: the “cell viability of combination” value was determined as 76.4.

For `CC1=CC(=O)c2ccccc2C1=O` [Menadione] + CC(C)C[C@H](NC(=O)[C@H](CCc1ccccc1)NC(=O)CN1CCOCC1)C(=O)N[C@@H](Cc1ccccc1)C(=O)N[C@@H](CC(C)C)C(=O)[C@@]1(C)CO1 [Carfilzomib], the “cell viability of combination” value worked out at 78.2. Turning to `CCCCCCCCc1ccc(CCC(N)(CO)CO)cc1.Cl` [Fingolimod (FTY720)] + CC(C)C[C@H](NC(=O)[C@H](CCc1ccccc1)NC(=O)CN1CCOCC1)C(=O)N[C@@H](Cc1ccccc1)C(=O)N[C@@H](CC(C)C)C(=O)[C@@]1(C)CO1 [Carfilzomib], the “cell viability of combination” value was determined as 77.3.

Turning to `Oc1c(Cl)cc(Cl)c2cccnc12` [Chloroxine] + CC(C)C[C@H](NC(=O)[C@H](CCc1ccccc1)NC(=O)CN1CCOCC1)C(=O)N[C@@H](Cc1ccccc1)C(=O)N[C@@H](CC(C)C)C(=O)[C@@]1(C)CO1 [Carfilzomib], the “cell viability of combination” value turned out to be 79.4.

As to `Cc1nc(NC(=O)N2CCCC2C(N)=O)sc1-c1ccnc(C(C)(C)C(F)(F)F)c1` (configuration not stated) + CC(C)C[C@H](NC(=O)[C@H](CCc1ccccc1)NC(=O)CN1CCOCC1)C(=O)N[C@@H](Cc1ccccc1)C(=O)N[C@@H](CC(C)C)C(=O)[C@@]1(C)CO1 [Carfilzomib], the “cell viability of combination” value stood at 62.6. `CN(C(=O)CN(CCO)CC(=O)N(C)C(C)(C)Cc1ccccc1)C(C)(C)Cc1ccccc1` [Oxethazaine] + CC(C)C[C@H](NC(=O)[C@H](CCc1ccccc1)NC(=O)CN1CCOCC1)C(=O)N[C@@H](Cc1ccccc1)C(=O)N[C@@H](CC(C)C)C(=O)[C@@]1(C)CO1 [Carfilzomib]: the “cell viability of combination” value is 70.7. As for `CC(NCCCc1cccc(C(F)(F)F)c1)c1cccc2ccccc12.Cl` (configuration not stated) [Cinacalcet HCl] + CC(C)C[C@H](NC(=O)[C@H](CCc1ccccc1)NC(=O)CN1CCOCC1)C(=O)N[C@@H](Cc1ccccc1)C(=O)N[C@@H](CC(C)C)C(=O)[C@@]1(C)CO1 [Carfilzomib], the figure is 89.6; as for `Clc1ccc(C(Cn2ccnc2)OCc2ccsc2Cl)c(Cl)c1` (configuration not stated) [Tioconazole] + CC(C)C[C@H](NC(=O)[C@H](CCc1ccccc1)NC(=O)CN1CCOCC1)C(=O)N[C@@H](Cc1ccccc1)C(=O)N[C@@H](CC(C)C)C(=O)[C@@]1(C)CO1 [Carfilzomib], 88.4; as for `Cn1cnc2c(F)c(Nc3ccc(Br)cc3F)c(C(=O)NOCCO)cc21` + CC(C)C[C@H](NC(=O)[C@H](CCc1ccccc1)NC(=O)CN1CCOCC1)C(=O)N[C@@H](Cc1ccccc1)C(=O)N[C@@H](CC(C)C)C(=O)[C@@]1(C)CO1 [Carfilzomib], 67.1.

For `CC(Oc1cc(-c2cnn(C3CCNCC3)c2)cnc1N)c1c(Cl)ccc(F)c1Cl` [(R)-Crizotinib] + CC(C)C[C@H](NC(=O)[C@H](CCc1ccccc1)NC(=O)CN1CCOCC1)C(=O)N[C@@H](Cc1ccccc1)C(=O)N[C@@H](CC(C)C)C(=O)[C@@]1(C)CO1 [Carfilzomib], the “cell viability of combination” value worked out at 146. Consider `Cc1c(-c2ccc(O)cc2)n(Cc2ccc(OCCN3CCCCCC3)cc2)c2ccc(O)cc12.Cl` [Bazedoxifene HCl] + CC(C)C[C@H](NC(=O)[C@H](CCc1ccccc1)NC(=O)CN1CCOCC1)C(=O)N[C@@H](Cc1ccccc1)C(=O)N[C@@H](CC(C)C)C(=O)[C@@]1(C)CO1 [Carfilzomib], for which the “cell viability of combination” value stood at 107.

For `Cc1cn(-c2cc(NC(=O)c3ccc(C)c(Nc4nccc(-c5cccnc5)n4)c3)cc(C(F)(F)F)c2)cn1` [Nilotinib(AMN-107)] + CC(C)C[C@H](NC(=O)[C@H](CCc1ccccc1)NC(=O)CN1CCOCC1)C(=O)N[C@@H](Cc1ccccc1)C(=O)N[C@@H](CC(C)C)C(=O)[C@@]1(C)CO1 [Carfilzomib], the “cell viability of combination” value turned out to be 69.1. To `COc1ccccc1OCCNCC(O)COc1cccc2[nH]c3ccccc3c12` (configuration not stated) [Carvedilol] + CC(C)C[C@H](NC(=O)[C@H](CCc1ccccc1)NC(=O)CN1CCOCC1)C(=O)N[C@@H](Cc1ccccc1)C(=O)N[C@@H](CC(C)C)C(=O)[C@@]1(C)CO1 [Carfilzomib] belongs 76.8; to `Cc1cc(-n2c(=O)[nH]c(=O)n(C)c2=O)ccc1Oc1ccc(SC(F)(F)F)cc1` [Toltrazuril] + CC(C)C[C@H](NC(=O)[C@H](CCc1ccccc1)NC(=O)CN1CCOCC1)C(=O)N[C@@H](Cc1ccccc1)C(=O)N[C@@H](CC(C)C)C(=O)[C@@]1(C)CO1 [Carfilzomib], 76.4; to `CC(C)(C)Cn1c(N)nc2ccc(-c3[nH]c(C(C)(C)C)nc3-c3ccc(F)cc3)nc21.CS(=O)(=O)O.CS(=O)(=O)O` + CC(C)C[C@H](NC(=O)[C@H](CCc1ccccc1)NC(=O)CN1CCOCC1)C(=O)N[C@@H](Cc1ccccc1)C(=O)N[C@@H](CC(C)C)C(=O)[C@@]1(C)CO1 [Carfilzomib], 61.9. With `CCc1c(Cl)c(O)c(Cl)c(O)c1C(=O)OC1C(C)OC(OCC2=CC=CCC(O)C(C)=CC(CC)C(OC3OC(C)(C)C(OC(=O)C(C)C)C(O)C3O)C(C)=CC(C)=CCC(C(C)O)OC2=O)C(OC)C1O` (configuration not stated) [Fidaxomicin] + CC(C)C[C@H](NC(=O)[C@H](CCc1ccccc1)NC(=O)CN1CCOCC1)C(=O)N[C@@H](Cc1ccccc1)C(=O)N[C@@H](CC(C)C)C(=O)[C@@]1(C)CO1 [Carfilzomib], the “cell viability of combination” value stood at 92.5.

With `CN1CCC(COc2cnc(-c3cccc(Cn4nc(-c5cccc(C#N)c5)ccc4=O)c3)nc2)CC1` + CC(C)C[C@H](NC(=O)[C@H](CCc1ccccc1)NC(=O)CN1CCOCC1)C(=O)N[C@@H](Cc1ccccc1)C(=O)N[C@@H](CC(C)C)C(=O)[C@@]1(C)CO1 [Carfilzomib], the “cell viability of combination” value is 80.4.

Turning to `CNCCC(Oc1ccc(C(F)(F)F)cc1)c1ccccc1.Cl` (configuration not stated) [Fluoxetine HCl] + CC(C)C[C@H](NC(=O)[C@H](CCc1ccccc1)NC(=O)CN1CCOCC1)C(=O)N[C@@H](Cc1ccccc1)C(=O)N[C@@H](CC(C)C)C(=O)[C@@]1(C)CO1 [Carfilzomib], the “cell viability of combination” value was 72.4. As for `Cl.O.O=C1Cc2cc(CCN3CCN(c4nsc5ccccc45)CC3)c(Cl)cc2N1` [Ziprasidone hydrochloride monohydrate] + CC(C)C[C@H](NC(=O)[C@H](CCc1ccccc1)NC(=O)CN1CCOCC1)C(=O)N[C@@H](Cc1ccccc1)C(=O)N[C@@H](CC(C)C)C(=O)[C@@]1(C)CO1 [Carfilzomib], the figure is 79.6; as for `Cc1cccc(CN2CCN(C(c3ccccc3)c3ccc(Cl)cc3)CC2)c1.Cl.Cl` (configuration not stated) [Meclizine 2HCl] + CC(C)C[C@H](NC(=O)[C@H](CCc1ccccc1)NC(=O)CN1CCOCC1)C(=O)N[C@@H](Cc1ccccc1)C(=O)N[C@@H](CC(C)C)C(=O)[C@@]1(C)CO1 [Carfilzomib], 105; as for `CNC(=O)c1cc(Oc2ccc(NC(=O)Nc3ccc(Cl)c(C(F)(F)F)c3)c(F)c2)ccn1` [Regorafenib] + CC(C)C[C@H](NC(=O)[C@H](CCc1ccccc1)NC(=O)CN1CCOCC1)C(=O)N[C@@H](Cc1ccccc1)C(=O)N[C@@H](CC(C)C)C(=O)[C@@]1(C)CO1 [Carfilzomib], 74.6. On to `COCCn1c2c([n+](Cc3cnccn3)c1C)C(=O)c1ccccc1C2=O.[Br-]` + CC(C)C[C@H](NC(=O)[C@H](CCc1ccccc1)NC(=O)CN1CCOCC1)C(=O)N[C@@H](Cc1ccccc1)C(=O)N[C@@H](CC(C)C)C(=O)[C@@]1(C)CO1 [Carfilzomib], for which the “cell viability of combination” value is 25.5.
